Results published in PubChem BioAssay (NCATS).
Inconclusive results are not listed. A call without a number means that no potency is given here. The source made the active and inactive calls. Calls follow the shape of the full dose curve; tested in HEK293 reporter line.

test: qHTS for Inhibitors of the Functional Ribonucleoprotein Complex (vRNP) of Lassa (LASV) Arenavirus: LASV Primary Screen - GLuc reporter signal (AID 1347082); details: LASV minigenome vRNP, Gaussia luciferase reporter; series mostly up to 57.5 µM; also: nearly all actives have a fitted effect of over 60% in size

| Structure (SMILES) | Potency |
| --- | --- |
| CCCCCN(CCCCC)C(=O)C(CCC(=O)O)NC(=O)c1ccc(Cl)c(Cl)c1 (stereo not given) | inactive |
| CCOCC(O)COc1ccc(NC(=O)CC[S+](C)C)cc1 (stereo not given) | inactive |
| Cc1ccc(CCn2c3c(c4cc(Cl)ccc42)CN(C)CC3)cn1 | inactive |
| COc1ccc2nc(NC(=O)Nc3ccccc3)sc2c1 | inactive |
| CN(C)[C@@H]1C(=O)C(C(=O)NCN2CCCC2)=C(O)[C@@]2(O)C(=O)C3=C(O)c4c(O)cccc4[C@@](C)(O)C3C[C@@H]12 (stereo not given in full) | inactive |
| CCN(CC)CCOc1ccc(/C(=C(\Cl)c2ccccc2)c2ccccc2)cc1 | inactive |
| Cc1c(Cn2ccnc2)c2ccccc2n1CCC(=O)O | inactive |
| CC1(C)CO[C@@H](CC(=O)O)CN1 | inactive |
| CN1C(=O)CC(c2ccccc2)C1=O (stereo not given) | inactive |
| C[C@@]12CCC[C@H]1[C@@H]1CC[C@H]3C[C@@H](O)CC[C@]3(C)[C@H]1CC2 | inactive |
| O=C(O)CP(=O)(O)O | inactive |
| CN(C)CC[C@@H](c1ccc(Cl)cc1)c1ccccn1 | inactive |
| Cc1ccc(Cl)c(OCC(O)CNC(C)(C)C)c1 (stereo not given) | inactive |
| CCCCCCCCCCCC[N+](C)(C)Cc1ccccc1 | inactive |
| Oc1cccc2[nH]ccc12 | inactive |
| NC(N)=N/N=C/c1c(Cl)cccc1Cl | inactive |
| CC(C)NC(=O)c1ccc(C=O)cc1 | inactive |
| CCn1c(=O)c2c(nc(C=Cc3ccc(OC)c(OC)c3)n2C)n(CC)c1=O | inactive |
| Oc1ccc(Cl)cc1Sc1cc(Cl)ccc1O | inactive |
| O=c1ccc2ccccc2o1 | inactive |

| Structure (SMILES) | Potency |
| --- | --- |
| CCN(CC)CCOc1ccccc1C(=O)CCc1ccccc1 | inactive |
| Cc1cccc(C)c1NC(=O)C(C)N (stereo not given) | inactive |
| CC(=O)OCC(=O)Nc1cc(C#N)cc(NC(=O)COC(C)=O)c1Cl | inactive |
| CNC(=O)Oc1ccc2c(c1)[C@]1(C)CCN(C)[C@@H]1N2C | inactive |
| Cc1cc(C(C)(C)C)c(O)c(C)c1CC1=NCCN1 | inactive |
| C[C@]12C=CC(=O)C=C1CC[C@H]1[C@@H]3C[C@@H](O)[C@](O)(C(=O)CO)[C@@]3(C)C[C@H](O)[C@@]12F | inactive |
| COc1cc([C@H]2Oc3cc([C@H]4Oc5cc(O)cc(O)c5C(=O)[C@@H]4O)ccc3O[C@@H]2CO)ccc1O | inactive |
| Cl/C(=C\n1cncn1)c1ccc(Cl)cc1Cl | inactive |
| Cc1c(N(C)C)c(=O)n(-c2ccccc2)n1C | inactive |
| CC1=C(C(=O)O)N2C(=O)[C@@H](NC(=O)[C@H](N)C3=CCC=CC3)[C@H]2SC1 | inactive |
| Cc1cc(=O)oc2cc(O)ccc12 | inactive |
| NC(=O)C(=O)N/N=C/c1ccc([N+](=O)[O-])o1 | inactive |
| CC(=O)[C@@]1(O)CC[C@H]2[C@@H]3C[C@H](C)C4=CC(=O)CC[C@]4(C)[C@H]3CC[C@@]21C | inactive |
| CC(=O)NC(Cc1ccccc1)C(=O)O (stereo not given) | inactive |
| CCC(C)(C)c1ccc(CC(C)CN2C[C@@H](C)O[C@@H](C)C2)cc1 (stereo not given in full) | inactive |
| C=C1C(=C/C=C2\CCC[C@]3(C)[C@@H]([C@H](C)/C=C/[C@@H](O)C4CC4)CC[C@@H]23)C[C@@H](O)C[C@@H]1O | inactive |
| Cc1cc(NC(=O)C2=C(O)c3ccccc3S(=O)(=O)N2C)no1 | inactive |
| CCOC(=O)OC(C)OC(=O)[C@@H]1N2C(=O)[C@@H](NC(=O)[C@H](N)c3ccccc3)[C@H]2SC1(C)C (stereo not given in full) | inactive |
| Cc1cccc(CN2CCN(C(c3ccccc3)c3ccc(Cl)cc3)CC2)c1 (stereo not given) | inactive |
| Brc1c(NC2=NCCN2)ccc2nccnc12 | inactive |
